Sampled rows, rich in hits. Any-hit rate of the full collection: about 4.9%.
UCHL1 block = blocks human UCHL1 ubiquitin-rhodamine cleavage; purified UCHL1, Ub-rhodamine cleavage fluorescence; 47,000 tested, 0.2% active; P09936; inhibition, % at 20 µM
Target sequence (P09936 whole entry, looked up): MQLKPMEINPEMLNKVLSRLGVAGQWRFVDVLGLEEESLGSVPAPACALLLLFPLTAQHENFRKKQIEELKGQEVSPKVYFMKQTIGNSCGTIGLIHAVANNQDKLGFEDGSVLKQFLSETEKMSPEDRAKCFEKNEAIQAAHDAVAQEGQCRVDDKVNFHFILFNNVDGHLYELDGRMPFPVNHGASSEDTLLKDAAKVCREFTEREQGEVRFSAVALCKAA
OTUD3 block = blocks human OTUD3 ubiquitin-rhodamine cleavage; Q5T2D3; purified OTUD3, Ub-rhodamine fluorescence, 2 h; inhibition, % at 25 µM; 47,000 tested, 0.7% active
USP10 inh = inhibitors of human USP10 deubiquitinase. Q14694. purified USP10, Ub-rhodamine fluorescence, 60 min. inhibition, % at 20 µM. 47,000 tested, 1.1% active. AID 1645856
USP8 block = blocks human USP8 ubiquitin-rhodamine cleavage; 47,000 tested, 4.2% active; inhibition, % at 20 µM; P40818; AID 1645853; purified USP8, Ub-rhodamine cleavage fluorescence, 30 min
USP7 inh = inhibitors of human USP7 deubiquitinase. inhibition, % at 20 µM. AID 1645854. 47,000 tested, 0.3% active. purified USP7, Ub-rhodamine cleavage fluorescence
The depositor's hits bear a star. No stated cut-off is given here; in the data, active means inhibition above about 30%; inactive means the rest.

Results for Cc1cccc(-c2nc(CNC(=O)C3CC3c3ccccc3)no2)c1 (stereo unspecified) ?
UCHL1 block: -3.4; OTUD3 block: -15.5; USP10 inh: -0.9; USP8 block: -7.9; USP7 inh: 0.6

Results for COc1cc(OC)c(NC(=O)c2cc(-c3ccccn3)n[nH]2)cc1Cl ?
UCHL1 block: 5.8; OTUD3 block: 4.8; USP10 inh: 39.9*; USP8 block: 89.0*; USP7 inh: 22.4

Results for Cc1nc(Nc2nncs2)cc(C2CCCN2C(=O)C2CCCC2)n1 (stereo unspecified) ?
UCHL1 block: 1.5; OTUD3 block: 5.9; USP10 inh: 1.4; USP8 block: 9.4; USP7 inh: 1.8

What do the screens show for `CCC(C)C(=O)NC(=NCCc1c[nH]c2ccccc12)Nc1nc(C)cc(C)n1` (stereo unspecified)?
UCHL1 block: 9.1; OTUD3 block: -3.5; USP10 inh: 13.0; USP8 block: -6.4; USP7 inh: 0.0

Results for O=C(CSc1nccn(-c2ccc3c(c2)OCCO3)c1=O)NCc1ccccc1 ?
UCHL1 block: 4.7; OTUD3 block: 3.4; USP10 inh: -0.1; USP8 block: -33.6; USP7 inh: 0.6

What do the screens show for `CCOc1ccc2c(c1)c(=O)c(C(=O)c1ccc(F)cc1)cn2CC(=O)Nc1ccccc1`?
UCHL1 block: -2.2; OTUD3 block: -1.3; USP10 inh: 28.4; USP8 block: 38.1*; USP7 inh: 16.6

What do the screens show for `CCN1CCN(c2nc(NCc3ccco3)c3ccccc3n2)CC1`?
UCHL1 block: -1.0; OTUD3 block: -11.6; USP10 inh: -3.8; USP8 block: -3.5; USP7 inh: -10.6

How did Cc1cc(C)c(O)c(-c2cc(C(=O)Nc3ccccc3Cl)[nH]n2)c1 do in these assays?
UCHL1 block: 5.1; OTUD3 block: 10.6; USP10 inh: 25.1; USP8 block: 96.8*; USP7 inh: 18.7

How did CCc1ccc(-n2c(C)cc(/C=C3\C(=N)N4N=CSC4=NC3=O)c2C)cc1 do in these assays?
UCHL1 block: 6.2; OTUD3 block: -120.9; USP10 inh: 40.1*; USP8 block: 62.0*; USP7 inh: -179.8

How did Cc1ccc(S(=O)(=O)c2nnn3c2nc(Nc2cccc(C)c2C)c2ccccc23)cc1 do in these assays?
UCHL1 block: 2.0; OTUD3 block: 3.9; USP10 inh: 12.6; USP8 block: 67.0*; USP7 inh: 13.8

Results for CCOc1ccc(S(=O)(=O)n2ccc(C)n2)c2ccccc12 ?
UCHL1 block: 5.3; OTUD3 block: 6.2; USP10 inh: 4.4; USP8 block: 7.5; USP7 inh: 4.2

What do the screens show for `COc1ccc(C(=O)NC(Cc2ccccc2)c2nc3ccccc3[nH]2)c(OC)c1` (stereo unspecified)?
UCHL1 block: 18.9; OTUD3 block: -1.6; USP10 inh: 18.3; USP8 block: 95.4*; USP7 inh: -4.8

Results for COc1cccc(C(=O)Cn2nc3n(CCC(C)C)c(=O)c4sccc4n3c2=O)c1 ?
UCHL1 block: 4.7; OTUD3 block: 0.0; USP10 inh: 8.8; USP8 block: -0.7; USP7 inh: 4.6

Results for CCCCCCCCCC(CCCCCCCCCC(=O)O)O[C@H]1O[C@@H](COC(C)=O)[C@H](O)[C@@H](O)[C@H]1OC(=O)CC(=O)O (stereo partly specified) ?
UCHL1 block: 3.0; OTUD3 block: 22.4; USP10 inh: 68.0*; USP8 block: 11.2; USP7 inh: 0.0

Results for O=C(NCc1ccc(Cl)cc1)[C@@H]1Cc2nc[nH]c2CN1Cc1ccc(Cl)cc1 ?
UCHL1 block: -1.3; OTUD3 block: -7.1; USP10 inh: -4.8; USP8 block: 50.3*; USP7 inh: -72.9

How did CCCCc1ccc(-c2cc(C(=O)NCCN3CCOCC3)c3cc(Br)ccc3n2)cc1 do in these assays?
UCHL1 block: -4.0; OTUD3 block: 30.1*; USP10 inh: -2.5; USP8 block: -15.6; USP7 inh: -8.7

Results for Cc1ccc(CNCc2cc3c(-c4ccc(F)cc4)nn(-c4ccccc4)c3[nH]c2=O)cc1 ?
UCHL1 block: -45.4; OTUD3 block: -25.1; USP10 inh: -5.3; USP8 block: 44.9*; USP7 inh: -18.8

What do the screens show for `O=C(c1cc(=O)[nH]c(=O)[nH]1)N1CCCCC1c1ncc(Cc2cccc(Cl)c2)o1` (stereo unspecified)?
UCHL1 block: 0.0; OTUD3 block: 5.1; USP10 inh: 2.7; USP8 block: 7.9; USP7 inh: 4.6

How did c1csc(CCN2CCC(NC3CCCCCC3)CC2)c1 do in these assays?
UCHL1 block: -4.4; OTUD3 block: 0.1; USP10 inh: -4.5; USP8 block: -7.6; USP7 inh: -0.1
